ADAM17 inh – inhibits human ADAM17. P78536. recombinant ADAM17, EDANS/DABCYL FRET peptide cleavage. inhibition, % at 6.95 µM. hit rate 0.83% among 370,000;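 active means inhibition above the mean of compounds lying between control limits plus 3 SD, set per campaign, cut at about 8.5% in these data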;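 further: 0% = DMSO-only wells as the low control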
ADAM10 inh – inhibits human ADAM10. O14672. recombinant ADAM10, EDANS/DABCYL FRET peptide cleavage, 3 h. inhibition, % at 7 µM. hit rate 0.62% among 370,000. AID 720582;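 active means inhibition above a per-campaign cutoff equal to the mean of compounds falling between control-based bounds plus 3 SD, cut at about 20% in these data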;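 further: 0% = DMSO wells while the 100% control is not disclosed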
A3G deaminase – APOBEC3G (human) deaminase inhibition. hit rate 0.28% among 330,000. inhibition, % at 20 µM. recombinant A3G, ssDNA deamination FAM/TAMRA fluorescence;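 active means inhibition of at least 40% at 20 µM, with no more than 30% in the related APOBEC3A deaminase screen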;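 further: plate controls were DMSO wells with A3G for no effect and wells lacking A3G enzyme for full effect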
Target sequence (Q9HC16 whole entry, looked up): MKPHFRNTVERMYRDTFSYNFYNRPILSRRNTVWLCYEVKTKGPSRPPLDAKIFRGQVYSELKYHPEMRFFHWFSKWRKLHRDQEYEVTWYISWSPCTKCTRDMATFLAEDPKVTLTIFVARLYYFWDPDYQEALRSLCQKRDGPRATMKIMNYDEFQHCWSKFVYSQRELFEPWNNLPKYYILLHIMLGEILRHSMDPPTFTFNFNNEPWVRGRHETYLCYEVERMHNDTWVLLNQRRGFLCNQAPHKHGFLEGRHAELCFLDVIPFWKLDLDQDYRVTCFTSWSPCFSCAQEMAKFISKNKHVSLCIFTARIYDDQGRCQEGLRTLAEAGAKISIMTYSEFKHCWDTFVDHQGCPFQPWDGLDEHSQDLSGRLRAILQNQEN
NRP1-CendR mod – alters CendR peptide binding to human NRP-1. O14786. FAM-RPARPAR peptide binding to NRP-1, fluorescence polarization. inhibition, % at 25 µM. hit rate 0.85% among 360,000;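 active means inhibition or corrected inhibition above about 18%, plus a signal ratio from 0.5 to 1.5, limit read from the data, passing the limit was not always enough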
APOBEC3A inh – blocks human APOBEC3A ssDNA deamination; hit rate 0.41% among 330,000; recombinant A3A, FAM/TAMRA ssDNA deamination fluorescence; inhibition, % at 20 µM; P31941;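 active means at least 40% inhibition at 20 µM here, with at most 30% in a related deaminase screen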;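 further: plate controls were A3A with DMSO for no effect and wells lacking A3A enzyme for full effect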
Target sequence (P31941 whole entry, looked up): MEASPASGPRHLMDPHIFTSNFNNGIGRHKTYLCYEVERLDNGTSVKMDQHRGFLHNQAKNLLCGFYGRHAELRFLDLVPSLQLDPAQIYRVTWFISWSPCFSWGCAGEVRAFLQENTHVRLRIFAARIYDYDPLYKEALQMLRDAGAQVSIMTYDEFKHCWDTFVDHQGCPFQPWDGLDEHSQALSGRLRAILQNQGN
ADAM10 confirm – confirmation of inhibitors of human ADAM10; ADAM10 QFRET peptide cleavage, EDANS fluorescence; shares compounds with ADAM10 inh; hit rate 1% among 2,100; inhibition, % at 6.95 µM;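 active means inhibition above about 20% chosen separately for each screening run, limit read from the data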;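 further: 0% = DMSO wells and 100% = marimastat wells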
ADAM17 ctr – ADAM17 inhibition, counter-screen for ADAM10 exosite hits; inhibition, % at 6.95 µM; shares compounds with ADAM10 inh; ADAM17 QFRET peptide cleavage, EDANS fluorescence; hit rate 0.5% among 2,100;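 active means mean triplicate inhibition above the solvent-only control wells' mean plus 3 SD, cut at about 12% in these data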;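 further: 0% = DMSO wells and 100% = marimastat wells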
ADAM10 ctr – ADAM10 inhibition, counter-screen for ADAM17 exosite hits | shares compounds with ADAM17 inh | recombinant ADAM10, EDANS/DABCYL FRET peptide cleavage, 3 h | inhibition, % at 6.95 µM | hit rate 47% among 2,900 | AID 743256;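 active means mean inhibition over the triplicate runs exceeds the activity threshold set in the earlier primary screen, cut at about 20% in these data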;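 further: 0% = DMSO wells and 100% = marimastat wells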
ADAM17 confirm – human ADAM17 inhibition, confirmation; hit rate 65% among 2,900; recombinant ADAM17, EDANS/DABCYL QFRET peptide cleavage; shares compounds with ADAM17 inh; inhibition, % at 6.95 µM;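 active means mean inhibition across replicates above the hit cutoff set in the primary screen, cut at about 8.5% in these data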;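 further: 0% = DMSO wells and 100% = marimastat wells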
* hit, by the source's call; x = not tested or not shown. Sampled rows, rich in hits. Any-hit rate of the full collection: about 2.4%.

SMILES	ADAM17 inh	ADAM10 inh	A3G deaminase	NRP1-CendR mod	APOBEC3A inh	ADAM10 confirm	ADAM17 ctr	ADAM10 ctr	ADAM17 confirm
COc1ccc(NP(=O)(Oc2ccc(Cl)cc2)Oc2ccc(Cl)cc2)cc1OC	11.8*	23.4*	-9.1	-11.7	-1.1	9.1	3.8	41.1*	17.1*
Oc1ccc(O)c2c1C1(Cl)C(Cl)=C(Cl)C2(Cl)C1(Cl)Cl	14.7*	40.9*	x	18.7	x	4.9	1.5	28.6*	13.7*
O=c1[nH]c2ccccc2n1C1CCN(C(c2ccccc2OC(F)(F)F)c2nnnn2Cc2ccccc2)CC1 (centres undefined)	11.7*	13.3	x	9.3	x	x	x	41.8*	20.3*
CCCCCCC(C)(C)c1ccc([C@@H]2C[C@H](O)CC[C@H]2CCCO)c(O)c1	5.5	27.4*	-6.4	-5.6	0.4	4.7	1.3	x	x
COc1ccc(-n2nnnc2C(CCc2ccccc2)N2CCC3(CC2)C(=O)NCN3c2ccccc2)cc1 (centres undefined)	11.7*	27.6*	x	7.8	x	9.6	3.2	32.6*	18.4*
COC(=O)C1=C(c2ccc(-c3ccccc3)c(F)c2)C[C@@H]2CC[C@H]1N2C(=O)NCCOc1ccccc1	18.1*	37.9*	-3.3	16.1	1.2	5.2	2.0	37.7*	19.1*
COC(=O)C1=C(c2ccc(C(C)=O)cc2)C[C@@H]2CC[C@H]1N2C(=O)NCCOc1ccccc1Cl	1.9	8.3	-4.8	-9.5	-1.3	x	x	x	x
CC(NC(=O)OC1CC2CCC1(C)C2(C)C)P(=O)(Oc1ccccc1)Oc1ccccc1 (centres undefined)	-1.5	-0.9	x	x	x	x	x	x	x
COc1ccc(-n2nnnc2C(c2cc3ccccc3o2)N2CCC(n3c(=O)[nH]c4ccccc43)CC2)cc1 (centres undefined)	9.6*	18.0	x	0.9	x	x	x	28.3*	12.9*
O=C(COC(=O)c1cccc(O)c1)Nc1ccc(Cl)cc1C(=O)c1ccccc1	8.2	22.9*	-0.7	-8.3	0.3	6.5	1.5	x	x
CC(C)c1ccc(C(c2c(O)c3ccccc3oc2=O)c2c(O)c3ccccc3oc2=O)cc1	9.6*	22.9*	x	-31.0	x	8.4	1.1	34.5*	23.2*
O=C1CC=C2C3CC4N(CCC45c4ccccc4N1C25)CC3=CCO (centres undefined)	4.2	-0.1	x	-1.4	x	x	x	x	x
COC(=O)C1CC(OC(C)=O)C(=O)[C@H]2C1(C)CC[C@H]1C(=O)OC(c3ccoc3)CC12C (some centres undefined)	1.8	-6.4	x	x	x	x	x	x	x
COc1ccc(C(c2nnnn2Cc2ccccc2)N2CCC(n3c(=O)[nH]c4ccccc43)CC2)cc1 (centres undefined)	-0.6	-0.2	x	-2.7	x	x	x	x	x
CC(C)C[C@H]1N=C(c2ccccc2)c2ccccc2N(CC(=O)NC(C)(C)C)C1=O	-2.4	-0.3	x	x	x	x	x	x	x
CCCC/C(C)=C/[C@@H](NP(=O)(c1ccccc1)c1ccccc1)c1ccccc1	8.6	20.2*	8.1	13.0	2.5	7.3	1.7	x	x
CC1=CC(C)CC(C)OC(=O)CC(c2ccc(O)cc2)NC(=O)C(Cc2c(Br)[nH]c3ccccc23)N(C)C(=O)C(C)NC(=O)C(C)C1 (centres undefined)	8.9*	24.7*	x	6.2	x	2.4	0.8	29.8*	17.9*
CCOc1ccccc1OCC(=O)Nc1ccc(Cl)cc1C(=O)c1ccccc1	5.6	6.3	-4.6	-2.1	-0.4	x	x	x	x
COC(=O)C1=C(c2cccc(OCc3ccccc3)c2)C[C@@H]2CC[C@H]1N2C(=O)NCc1ccc([N+](=O)[O-])cc1	7.2	26.1*	-6.6	-4.6	-2.0	8.7	2.2	x	x
Clc1cccc(Cl)c1NC1=NCCS1	-0.1	-18.5	x	5.3	x	x	x	x	x
COc1ccc(OC)c(NP(=O)(Oc2ccc(Cl)cc2)Oc2ccc(Cl)cc2)c1	1.0	3.6	-4.6	-11.9	4.2	x	x	x	x
C[C@]12CC[C@H]3[C@@H](CCC4=CC(=O)CC[C@@H]43)[C@@H]1CC[C@@H]2O	-3.7	-21.4	-0.6	1.1	-0.7	x	x	x	x
C=C(C=O)CC1CC(O)[C@]2(C)OC3CC4OC5C[C@]6(C)O[C@]7(C)CCC8OC9C[C@]%10(C)OC%11C(C)=CC(=O)OC%11CC%10OC9C[C@@H](C)C8OC7CC6O[C@]5(C)C/C=C\C4OC3CC2O1 (some centres undefined)	-3.3	-3.6	x	x	x	x	x	x	x
O=C(CN1C(=O)[C@@H](Cc2ccc(O)cc2)N=C(c2ccccc2)c2ccccc21)NC1CCCCC1	1.0	2.5	x	x	x	x	x	x	x
COC(=O)C1=C(c2ccccc2OCc2ccccc2)C[C@@H]2CC[C@H]1N2C(=O)NCc1ccc(C(C)(C)C)cc1	4.0	24.7*	-9.7	13.0	-4.1	11.2	3.0	x	x
SMILES	ADAM17 inh	ADAM10 inh	A3G deaminase	NRP1-CendR mod	APOBEC3A inh	ADAM10 confirm	ADAM17 ctr	ADAM10 ctr	ADAM17 confirm
O=c1[nH]c2ccccc2n1C1CCN(C(c2cccs2)c2nnnn2Cc2ccccc2)CC1 (centres undefined)	11.1*	12.8	x	-9.2	x	x	x	37.6*	18.5*
CSCCC(c1nnnn1C1CCCCC1)N1CCC(n2c(=O)[nH]c3ccccc32)CC1 (centres undefined)	6.1	8.5	x	-1.6	x	x	x	x	x
CSCCC(c1nnnn1C1CCCC1)N1CCC(n2c(=O)[nH]c3ccccc32)CC1 (centres undefined)	9.2*	4.4	x	-9.7	x	x	x	15.8	10.7*
CCN1C(=O)C(=Cc2ccc(N3CCOCC3)o2)C(=O)N(CC)C1=S	-0.9	24.6*	9.9	-28.9	38.4	-1.3	-0.1	x	x
CCC(c1nnnn1-c1ccc(OC)cc1)N1CCC2(CC1)C(=O)NCN2c1ccccc1 (centres undefined)	-1.2	-3.9	x	10.5	x	x	x	x	x
C=CCN(CC#CCO)Cc1ccc(OC)cc1OC	-2.2	-1.5	x	x	x	x	x	x	x
COc1ccc([C@@H]2C[C@H]3[C@@H](CN2)CON3C)cc1	-3.1	-2.2	x	x	x	x	x	x	x
COc1ccc(OC)c(NP(=O)(Oc2ccccc2)Oc2ccccc2)c1	10.3*	32.4*	x	6.3	x	0.3	0.7	8.4	6.4
COP(=O)(OC)C(C)NC(=O)OCc1ccccc1 (centres undefined)	-5.0	-4.5	x	x	x	x	x	x	x
O=C1NCN(c2ccccc2)C12CCN(C(CCc1ccccc1)c1nnnn1-c1ccc3c(c1)OCCO3)CC2 (centres undefined)	10.5*	24.7*	x	-0.6	x	10.0	3.9	x	x
Oc1ccccc1Cl	-4.5	-12.2	-1.2	-2.1	-0.1	x	x	x	x
COC(=O)c1ccc(NC(=O)CSc2nc3ccc(N4C(=O)C5C6C=CC(C6)C5C4=O)cc3s2)cc1 (centres undefined)	6.8	25.4*	-9.2	8.5	-3.3	4.7	1.7	x	x
CC(C)(C)n1nnnc1C(CCc1ccccc1)N1CCC2(CC1)C(=O)NCN2c1ccccc1 (centres undefined)	0.4	-5.3	x	8.6	x	x	x	x	x

Assay outcomes from PubChem.
